Reference: PubChem BioAssay AID488895 (Broad Institute, 2010)
“And” between values parts separate entries of the source, which are not always exact repeats. Identical values can stand only once. Among all 340,000 compounds or so, about 120 (0.035%) were called active. The sample holds actives, similar compounds and a random draw of the others, so the mix is not that of the screen.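 The calls were made as follows: active = mean replicate inhibition at least 50% and at least half of replicates individually reaching 50%; inconclusive = only one of the two criteria met; inactive = neither criterion met.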

Assay: blockers of twin-arginine translocation in E. coli – MC4100, TorA-mCherry reporter, fluorescence, single point, primary screen (AID 488895);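 also: exported cargo escapes ClpAP degradation while cytoplasmic cargo is degraded and loses fluorescence; 0% = median of neutral control wells and 100% = median of NaSCN control wells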
Details: E. coli MC4100 TorA-mCherry Tat export, at 10 µM, stronger effect = higher value

inhibition, inactive:
COC(=O)c1ccc(CN(c2ccccc2OC)S(=O)(=O)c2cccs2)o1 22.7%, CCN1CCN(C(=O)N[C@@H](C(=O)N[C@@H]2C(=O)N3C(C(=O)O)=C(CSc4nnnn4C)CS[C@H]23)c2ccc(O)cc2)C(=O)C1=O -0.914%, CC1CCCCC1NC(=O)Cn1c(=O)cnc2ccccc21 (stereo unspecified) 2.53%, Cc1ccc(S(=O)(=O)N2CCN(C(=O)COC(=O)CNC(=O)c3ccc(C(C)(C)C)cc3)CC2)c(C)c1 6.64%, Cc1ccc(NC(=O)CN(C)C(=O)c2ccc(Cl)c(S(=O)(=O)NCc3ccco3)c2)cc1 -9.55%, CN1CC(=O)N=C1N -7.3% and -13.2%, CCCNC(=O)N1CCC(c2ccc3c(c2)OCO3)CC1 3.31%, Cc1cc(C)cc(C(=O)N2CCN=C2SCc2ccc([N+](=O)[O-])cc2)c1 7.58%, COCCNc1nnc(SCC(=O)NNC(=O)c2ccco2)s1 3.66%, COc1cc(C2OC(c3cc(OC)c(OC)c(OC)c3)C(C)C2C)cc(OC)c1OC (stereo unspecified) -3.59%, Cc1ccc(NC(=S)N(CCN(C)C)Cc2cccs2)cc1C -0.631%, C=CCN(CC=C)CCOc1ccccc1[N+](=O)[O-] -4.39%, COc1ccccc1NC(=O)COC(=O)Cc1ccc(S(=O)(=O)N2CCCCC2)s1 -5.48%, Cn1c(SCC(=O)N2CCCCC2)nc2c(c1=O)SCC2 1.18%, COC(=O)C1CCN(CC(N)=O)CC1 -3.53%, COc1ccc(COCCN2CCN(S(=O)(=O)c3ccccc3)CCC2=O)cc1 1.02%, O=C(NCC(=O)N(Cc1cccs1)C(C(=O)NC1CCCCC1)c1ccco1)c1cccs1 (stereo unspecified) 7.02%, CCn1c(SCC(=O)c2ccc(Cl)s2)nnc1-c1cccs1 -0.241%, Oc1ccccc1-c1cc(-c2ccc(Cl)cc2)n[nH]1 -12.8%, O=P(O)(CP(=O)(c1ccccc1)c1ccccc1)c1ccccc1O -10.9%, C=CCn1c(SCc2c(C(=O)OC)sc(N)c2C(=O)OC)nnc1-c1ccc(Cl)cc1 0.305%, COc1ccc(C(=O)O)cc1S(=O)(=O)NC1CCN(Cc2ccccc2)CC1 -6.45%, Cn1c(SCC(=O)NC2CCCCC2)nnc1-c1cc2ccccc2o1 1.56%, O=C(NCCO)C(=O)NCC(c1ccc2c(c1)OCO2)N1CCN(c2ccc(F)cc2)CC1 (stereo unspecified) 0.936%, COC(=O)c1cc(NC(=O)CC2C(=O)NCCN2C(=O)c2ccc(F)cc2)cc(C(=O)OC)c1 (stereo unspecified) -6.39%, CC(C#N)OC(=O)c1cccnc1SCC(=O)Nc1ccc2c(c1)OCO2 (stereo unspecified) -6.97%
